Pf apPOL inh = Pf-apPOL DNA polymerase inhibition. Recombinant Pf-apPOL, molecular beacon fluorescence, 1.5 h. inhibition, % at 10 µM. 0.25% of 210,000 active
mHTT-CaM PPI inh = disrupts binding of mutant huntingtin to calmodulin. P42858. AlphaScreen His-mHTT/GST-CaM binding, luminescence. inhibition, % at 15 µM. 3.6% of 190,000 active
Large screens that a line does not name were inactive. This is a sample that favours compounds with a hit; in the whole collection about 3.5% have one here. Rule as the data show it: active = inhibition above about 50%; inactive = the rest.

NS(=O)(=O)c1ccc(-c2ccc(C=O)o2)cc1	none
O=C(NC1CCCCC1)N1CCC2(CC1)Nc1cccnc1NC2=NC1CCCC1	none
Cc1cc(C)cc(C(=O)N2CCC(n3c(-c4ccco4)nc4cccnc43)C2)c1 (stereo not given)	none
COc1cccc(NS(=O)(=O)c2ccc3[nH]c4c(c3c2)CCCCC4)c1	mHTT-CaM PPI inh 98
O=C(CC1Sc2ccccc2NC1=O)NNC(=O)c1cc(C(F)(F)F)cc(C(F)(F)F)c1 (stereo not given)	Pf apPOL inh 58 (no result: mHTT-CaM PPI inh)
CS(=O)(=O)c1cccc(-c2nnc(NC(=O)C3c4ccccc4Oc4ccccc43)o2)c1	mHTT-CaM PPI inh 99
O=C(c1ccc(N2CCNC(c3ccccc3)C2)nc1)N1CCCC1 (stereo not given)	none
Cc1cc(I)ccc1NC(=O)c1ccccc1C	none
O=C(Nc1nnc(-c2ccco2)o1)C1c2ccccc2Oc2ccccc21	none
O=C(Cn1nc(N2CCCCCC2)c2ccccc2c1=O)Nc1cccc(Cl)c1	none
O=C(c1ccc(F)cc1)N1CCC(CCNS(=O)(=O)c2ccccc2F)CC1	none
CN1C(=O)C2(CCN(C(=O)Nc3ccc4c(c3)OCO4)C2)c2ccccc21 (stereo not given)	none
O=C1CN(C(=O)c2ccc(F)cc2)C(c2ccc(F)cc2)c2cc(Br)ccc2N1 (stereo not given)	none
CCCCS(=O)(=O)N1CCC(c2nc3ccncc3n2C)C1 (stereo not given)	none
COc1ccc(Cl)cc1C(=O)N(Cc1ccccn1)Cc1ccco1	none
Cc1cccc(OCCNCCO)c1C	none
C#CCOc1c(Br)cc(/C=C2/SC(=S)NC2=O)cc1OC	none (no result: Pf apPOL inh)
OCCCn1c(-c2ccc(I)cc2)csc1=Nc1ccccc1	mHTT-CaM PPI inh 70.0
COc1ccc(C2=NC3(CCN(C(C)C)CC3)NC(c3ccccc3O)C2)cc1 (stereo not given)	none
CC1=NN(c2ccccc2)C(=O)/C1=C/c1cccnc1	none
CN(CCNC(=O)c1cnn2c(C(F)(F)F)cc(-c3ccccc3)nc12)Cc1ccccc1	none
CCOc1ccc(CN2CCc3nc(N4CCN(CC)CC4)ncc3C2)cc1OCC	none
O=S(=O)(NCc1ccco1)c1ccc2[nH]c3c(c2c1)CCCCC3	mHTT-CaM PPI inh 87
Cc1cc(O)c2c(c1)OC(=Cc1ccccc1)C2=O	mHTT-CaM PPI inh 53
Cc1cc(C)c(S(=O)(=O)N2CCC(c3noc(-c4ccccc4)n3)CC2)c(C)c1	mHTT-CaM PPI inh 100
COc1ccccc1N1CCN(C(=O)C2CCCc3c2[nH]c2ccccc32)CC1 (stereo not given)	mHTT-CaM PPI inh 59
Clc1cccc(CN2CCc3nc(N4CCN(c5ncccn5)CC4)ncc3C2)c1	mHTT-CaM PPI inh 100
Cc1cc(C)n2ncc(-c3ccc(Cl)cc3)c2n1	none
Cn1c(C(=O)NCCN2CCCCC2)cc2c1CCN(Cc1cccc(F)c1)C2	none
Cc1ccc(C2CC(c3ccccc3)n3ncnc3N2)cc1 (stereo not given)	none
O=[N+]([O-])C(=C1SCCS1)C(=C(Cl)Cl)N1CCCCC1	mHTT-CaM PPI inh 70
Nc1ncnc(NC2CCCCC2)c1[N+](=O)[O-]	none
COCCC1CCN(C(=O)c2ccc(F)cc2F)CC1	none
Cn1nc(C(=O)NCc2ccc(F)cc2)c2c1CCN(C(=O)C1CCC1)C2	none
COc1ccccc1C1N(c2ccc(Cl)c(Cl)c2)C(=O)C2CCCN21 (stereo not given)	mHTT-CaM PPI inh 100
Cc1nc2c(C(=O)NC3CCCCC3)cnn2c(C)c1Cc1ccc(Cl)cc1	none
Cc1ccccc1-n1nc2c(c1NC(=O)Cc1ccc(F)cc1)CS(=O)(=O)C2	none
C[C@H](c1ccccc1)N1C[C@H](COCc2ccccc2)Oc2cc(N3CCC[C@H]3CO)ccc2S1(=O)=O	none
CCc1nn2cc(-c3ccc(Cl)cc3)nc2s1	none
Cc1ccc(O)c(-c2cc(-c3cccs3)[nH]n2)c1	mHTT-CaM PPI inh 56
O=C1c2cccnc2C(=O)N1c1ccc(Cc2ccc(N3C(=O)c4cccnc4C3=O)cc2)cc1	mHTT-CaM PPI inh 80.0
Cc1noc(C)c1CC(=O)N1CCCn2cc(-c3ccccc3F)nc21	none
O=C(C1CC1)N1CCCC(c2ccnc(Nc3cccc(F)c3)n2)C1 (stereo not given)	none
COc1ccc(-c2nc3cccnc3n2C2CCN(C(=O)c3cccs3)C2)cc1 (stereo not given)	none
COc1ccc(N2CCC(CNS(=O)(=O)c3cccc(Cl)c3)C2)cc1 (stereo not given)	mHTT-CaM PPI inh 84
COc1cc(C2CC(=O)Nc3n[nH]c(C)c32)ccc1OCc1cccc(F)c1 (stereo not given)	none
CNC(=O)C1CN(C(=O)c2cc(OC)c(OC)c(OC)c2)CC12CCCC2 (stereo not given)	none
O=C(COc1ccccc1)NCCNc1ccc(Nc2ccccn2)nn1	mHTT-CaM PPI inh 87.1
O=C(c1ccc(=O)[nH]c1)N(CC1CCCO1)C1(C(=O)NC2CCCC2)CCCCC1 (stereo not given)	none
Cn1c(SCC(=O)N2CCc3ccccc32)nnc1-c1ccc(N)cc1	none
COc1cc(/C=C2/N=C(c3ccccc3)OC2=O)cc(OC)c1OC	none
Oc1ccccc1CN1CCCC1	none
Cc1ccc(N2CCC(NC(=O)c3cccc(F)c3)C2=O)cc1C (stereo not given)	none
COc1cc(C(=O)Nc2ncc(S(=O)(=O)c3ccc([N+](=O)[O-])cc3)s2)cc(OC)c1OC	none
Fc1ccc2c(c1)C1C=CCC1C(c1ccc(Cl)cc1)N2 (stereo not given)	mHTT-CaM PPI inh 75
Cc1cccc(COC[C@H](Cc2ccccc2)N2CCN(C(=O)c3ccc(Cl)c(Cl)c3)CCC2=O)c1	mHTT-CaM PPI inh 100.0
Cc1ccc(NC(=O)CN(C)S(=O)(=O)c2ccc3[nH]c4c(c3c2)CCCC4)nc1	none
Cc1ccc(C(=O)N2CCN(c3ccc(C)cc3C)C(=O)C2C)cc1 (stereo not given)	none
O=C(/C=C/c1ccc(-c2ccccc2[N+](=O)[O-])o1)c1cc2ccccc2o1	mHTT-CaM PPI inh 77
O=S(=O)(NCCSCc1ccc(Cl)cc1)c1ccc2c(c1)OCCO2	none
O=C(COc1ccccc1)NC(c1ccc([N+](=O)[O-])cc1)c1cc(Cl)c2cccnc2c1O (stereo not given)	none
CNC(=O)c1cc(N(C)C)nc2ccc(F)cc12	none
O=C(O)CCC(=O)N1N=C(c2ccc([N+](=O)[O-])cc2)CC1c1ccc(Br)cc1 (stereo not given)	none
Cc1cc(-c2nnc(NC(=O)c3ccc4ncsc4c3)o2)nn1C	none
O=C(COc1ccccc1Br)Nc1ccc(Cl)c(C(F)(F)F)c1	Pf apPOL inh 71
Cc1cc(C)c(S(=O)(=O)N2CCCC(C)(C(=O)NCc3ccc(F)cc3)C2)cc1C (stereo not given)	mHTT-CaM PPI inh 61
CC(C)(C)c1cc(N)c(C(N)=O)s1	none (no result: mHTT-CaM PPI inh)
CC(C)NC(=O)N1Cc2c(sc3c2CCCC3)-n2cccc2C1c1cccs1 (stereo not given)	none

High-throughput results from PubChem BioAssay.
